# Screening data from PubChem BioAssay.
# Pf growth 96h: P. falciparum growth inhibition at 96 hours. P. falciparum luciferase reporter growth, 96 h. Potency, µM (doses to about 28.7 µM), inactives show at the highest dose activity change, negative = inhibition, usual class: inhibitors. 320,000 tested, 6.9% active. AID 504834; also: potency is read from the fitted curve at half-maximal effect; % is scaled to controls: 0 for no effect and ±100 for the full control effect
#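 P. falciparum expressing integrated firefly luciferase, in erythrocytes at 2% hematocrit, 0.05% parasitemia, incubated with compounds 96 h at 37 C, 5% CO2. Growth inhibition read as loss of luminescence; two-generation exposure targets delayed-death apicoplast inhibitors.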
# HCMV inh: blocks human cytomegalovirus replication; HFF cells, HCMV-luciferase reporter, 72 h; hits give low values; activity change, negative = inhibition, % at 57.5 µM; 410,000 tested, 4.5% active; AID 1259415; in the data active = activity change below about -60%; inconclusive = no clear call, values can overlap the other calls; inactive = above about -39%; also: % is scaled to controls: 0 for no effect and ±100 for the full control effect
#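 Two-dose cell screen: HFF monolayers treated with compounds and infected with luciferase-expressing HCMV at 1 PFU/cell, 72 h at 37C, then lysed for luciferase measurement.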
# Shiga toxin inh: Shiga toxin inhibition. Vero cells, Shiga toxin protein synthesis inhibition reporter. inhibition, % at 38.7 µM. 290,000 tested, 9.2% active; in the data active = inhibition mostly above about 28%, no sharp cut-off; inactive = mostly below about 43%; also: 0% is about no effect
# Cycloheximide cs: counter-screen hit for Shiga toxin inhibitors, cycloheximide. cell reporter, cycloheximide protein synthesis inhibition counterscreen. max response, %. 300,000 tested, 12% active. AID 2314; in the data active = max response mostly above about 13%, no sharp cut-off; inactive = mostly below about 14%; also: read at 38.3 µM for the half of the compounds with a filed dose; 0% is about no effect
# Pf growth 48h: inhibits P. falciparum growth in the first generation, 48 h; P. falciparum luciferase growth in erythrocytes, 48 h; Potency, µM (top dose mostly 28.7 µM), without a hit: top-dose activity change, negative = inhibition, hits mostly inhibitors; 310,000 tested, 5.9% active; AID 504832; also: potency is read from the fitted curve at half-maximal effect; % is scaled to controls: 0 for no effect and ±100 for the full control effect
#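 Luciferase-expressing P. falciparum in infected erythrocytes (2% hematocrit, 0.1% parasitemia final) in RPMI 1640/0.5% Albumax were exposed to compound for 48 hours at 37 C, 5% CO2; growth read as luminescence.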
# Active calls of the source: *; ? = inconclusive; . = not tested or not shown; + = active, no number. Sampled rows, rich in hits. Any-hit rate of the full collection: about 20%. Unless noted, calls follow the shape of the dose curve; as a rule, active = well fitted inhibition curve with a large enough effect; inconclusive = small, poorly fitted or top-dose-only effect, or another doubt; inactive = no such curve, though single readings can be large or run the other way.
SMILES,Pf growth 96h,HCMV inh,Shiga toxin inh,Cycloheximide cs,Pf growth 48h
Cc1ccc(CNC(=O)CS(=O)(=O)c2cccc3nsnc23)cc1,.,7,.,.,.
CCOC(=O)N1CCN=C1SCc1ccc(Cl)c(Cl)c1,?,?,15,9,?
COc1ccc(CC(=O)NC2CCCCCC2)c(OC)c1,4%,-4,26,8.5*,-1%
CC(C)(C)C(=O)N1CCN(c2nc3ccc(Br)cc3s2)CC1,27%,-33,31*,23*,31%
CCN(CC)c1ccc(/C=N/NC(=O)Nc2nonc2N)cc1,7%,35,66*,57*,23%
Cc1ccc(C(=O)Nc2nnc(S(=O)(=O)N3c4ccccc4CC3C)s2)cc1 (centres undefined),.,0,.,.,.
CN(C)c1ccc(C(=O)c2ccccc2)cc1,133%,41,41,26*,.
COc1cc(OC)cc(C(=O)N[C@@H](CCSC)c2nc3ccccc3[nH]2)c1,1%,-19,-18,-7,-9%
COC(=O)CC1=C(C(=O)OC)C(c2ccncc2)C(C#N)=C(N)O1 (centres undefined),?,50,14,19,?
Cn1c(=O)c2c(nc(N3CCOCC3)n2Cc2cccc(Br)c2)n(C)c1=O,.,2,.,.,.
COc1ccc(CCN2CC(C(=O)NCc3nc4ccccc4n3C)CCC2=O)cc1 (centres undefined),?,38,-10,5,?
COc1ccc(OCC(=O)Nc2cc(NC(=O)c3ccco3)ccc2OC)cc1,8.3µM*,36,20,6,?
O=C(CN1C(=O)C2CC=CCC2C1=O)Nc1nc2ccccc2s1 (centres undefined),89%,-31,52*,28*,52%
COC(=O)C1=C(C)N(C)C(=S)NC1c1c(OC)ccc2ccccc12 (centres undefined),?,-39,24,-2,?
COc1ccc(NC(=O)CN2CCC3(O)CCCCC3C2c2cc(OC)ccc2OC)cc1 (centres undefined),?,2,-10,2,?
O=C(NC1CCCC1)c1cc(-c2ccc(Cl)c(Cl)c2)on1,48%,43,45*,27*,10%
COC(=O)C(C)N1C(=O)S/C(=C\c2cc(C)n(-c3ccccn3)c2C)C1=O (centres undefined),28%,-23,90*,43*,.
Cc1cccc(N(CC(=O)NC2CCCCC2)C(=O)CCCC(=O)Nc2ccccn2)c1,-22%,14,11,1,12µM*
CCOC(=O)c1sc(N/N=C/c2cccc(C)c2)nc1C,154%,-5,16,16,59%
CCOC(=O)c1ccc(NC2c3ccccc3C(=O)N2c2ccc(C)cn2)cc1 (centres undefined),12µM*,5,26,-3,.
CCCCc1ccc(C2C3=C(CC(C)(C)CC3=O)NC3=C2C(=O)c2ccccc23)cc1 (centres undefined),?,-86*,-11,-3,13µM*
Cc1ccc(Nc2cc(C)nc3ccc(C)cc23)cc1,0.042µM*,-39,-9,3,-105%
O=C(COC(=O)Cc1c[nH]c2ccccc12)Nc1cccc2ccccc12,?,30,-5,0,-17%
CNC[C@@H]1OCc2ccccc2-c2ccccc2C(=O)N([C@@H](C)CO)C[C@@H]1C,.,9,.,.,.
Cc1ccc(NC(=O)C(OC(=O)c2cnc(C)cn2)c2ccccc2)c([N+](=O)[O-])c1 (centres undefined),18%,-1,8,14*,3%
SMILES,Pf growth 96h,HCMV inh,Shiga toxin inh,Cycloheximide cs,Pf growth 48h
Cc1c(C(=O)N2CCC2(C)C(=O)O)oc2ccccc12 (centres undefined),.,2,.,.,.
O=C(Cc1ccc([N+](=O)[O-])cc1)N1CCc2ccccc2C1,?,-4,10,-3,-4%
COCCn1c(C)cc(C(=O)CSc2ccc(NC(C)=O)cc2)c1C,102%,20,105*,47*,92%
COc1cc(C(=O)C(=O)c2ccc(O)c(OC)c2)ccc1O,75%,25,51*,+,21%
Cc1cc2ccccn2c1C(=O)c1ccc(C#N)cc1,-16%,-81*,2,8,-13%
COc1ccc(Cl)cc1C(=O)Nc1ccc2oc(-c3ccc(C(C)(C)C)cc3)nc2c1,.,33,.,.,.
O=C(Cc1ccccc1)Nc1sc2c(c1C(=O)Nc1ccccc1)CCCCC2,.,29,.,.,.
CCn1c(-c2ccccc2Cl)nn(CC(=O)Nc2cc(Cl)ccc2Cl)c1=S,10µM*,?,-11,-4,?
COCCCNC(=O)CSc1nc2cc3c(cc2c(=O)n1CCCC(=O)NCc1ccc(OC)cc1)OCO3,10µM*,-27,17,0,-16%
Cc1ccc(S(=O)(=O)N2CC(O)CC2C(=O)OCC(=O)c2ccccc2Cl)cc1C (centres undefined),52%,-17,-14,-3,32%
CCC(=O)N1c2ccccc2CC1C(=O)NCc1cc(OC)ccc1OC (centres undefined),.,9,.,.,.
